Measurements reported in the supplement of paper PMC11732987, “Enantioselective OTUD7B fragment discovery through chemoproteomics screening and high-throughput optimisation” (Communications Chemistry, 2025).

Tests used:
Assay in all cases: log2 ratio of Biotin-Ahx-Ub-VS probe labelling (fragment/DMSO); higher = less target engagement (more negative = stronger competition), active = hit call of the paper (q ≤ 0.05, log2 ratio ≤ -1)
Conditions in all cases: compound concentration: 200 uM; treatment time: 3 h
[1] = target: USP34 (UniProt Q70CQ2)
Summary of the method: (§1)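 Labelled DUBs from HEK293T lysate were NeutrAvidin-enriched, digested with LysC and trypsin, and run by diaPASEF LC-MS/MS. Before that, each 495 µg sample in Tris/CHAPS/IGEPAL buffer with protease inhibitors was treated in triplicate with fragment at 200 µM or vehicle for 3 h, then with Biotin-Ahx-Ub-VS at 0.5 µM final for 1 h. Values are average log2 ratios of fragment over vehicle by unpaired t-test, based on global-median-normalised Spectronaut label-free quantities from proteins with ≥2 unique peptides.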

[2] = target: T1, USP36 (UniProt Q9P275)
T1 sequence (whole entry): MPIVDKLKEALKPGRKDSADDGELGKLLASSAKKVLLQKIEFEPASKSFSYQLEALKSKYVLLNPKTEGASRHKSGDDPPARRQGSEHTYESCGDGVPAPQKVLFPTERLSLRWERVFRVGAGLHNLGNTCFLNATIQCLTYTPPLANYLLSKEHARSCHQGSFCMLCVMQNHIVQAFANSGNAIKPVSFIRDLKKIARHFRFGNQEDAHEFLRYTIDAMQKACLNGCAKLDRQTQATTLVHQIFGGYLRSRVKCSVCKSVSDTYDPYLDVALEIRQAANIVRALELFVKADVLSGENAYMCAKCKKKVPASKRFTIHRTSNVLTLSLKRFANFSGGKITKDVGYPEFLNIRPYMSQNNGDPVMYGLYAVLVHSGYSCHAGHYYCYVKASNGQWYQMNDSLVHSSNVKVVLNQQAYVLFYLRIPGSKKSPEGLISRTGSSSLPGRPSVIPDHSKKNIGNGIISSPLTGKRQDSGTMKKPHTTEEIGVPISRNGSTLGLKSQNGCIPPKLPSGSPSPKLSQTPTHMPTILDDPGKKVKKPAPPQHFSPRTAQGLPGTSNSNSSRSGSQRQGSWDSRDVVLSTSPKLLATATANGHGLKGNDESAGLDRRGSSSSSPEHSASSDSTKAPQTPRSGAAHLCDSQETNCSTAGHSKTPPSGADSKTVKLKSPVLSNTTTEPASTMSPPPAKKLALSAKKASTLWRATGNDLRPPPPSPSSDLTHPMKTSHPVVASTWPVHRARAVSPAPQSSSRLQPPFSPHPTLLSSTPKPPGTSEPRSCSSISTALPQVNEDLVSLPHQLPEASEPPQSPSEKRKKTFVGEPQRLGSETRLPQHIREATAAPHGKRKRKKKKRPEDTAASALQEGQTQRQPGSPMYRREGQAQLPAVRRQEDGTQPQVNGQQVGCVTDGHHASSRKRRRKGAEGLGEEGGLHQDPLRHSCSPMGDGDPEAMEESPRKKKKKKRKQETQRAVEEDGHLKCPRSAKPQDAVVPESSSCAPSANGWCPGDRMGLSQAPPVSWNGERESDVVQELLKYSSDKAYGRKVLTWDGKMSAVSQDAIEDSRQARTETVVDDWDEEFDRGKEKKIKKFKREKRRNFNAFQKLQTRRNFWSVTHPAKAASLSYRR
Summary of the method: as §1

[3] = target: T2, USP38 (UniProt Q8NB14)
T2 sequence (whole entry): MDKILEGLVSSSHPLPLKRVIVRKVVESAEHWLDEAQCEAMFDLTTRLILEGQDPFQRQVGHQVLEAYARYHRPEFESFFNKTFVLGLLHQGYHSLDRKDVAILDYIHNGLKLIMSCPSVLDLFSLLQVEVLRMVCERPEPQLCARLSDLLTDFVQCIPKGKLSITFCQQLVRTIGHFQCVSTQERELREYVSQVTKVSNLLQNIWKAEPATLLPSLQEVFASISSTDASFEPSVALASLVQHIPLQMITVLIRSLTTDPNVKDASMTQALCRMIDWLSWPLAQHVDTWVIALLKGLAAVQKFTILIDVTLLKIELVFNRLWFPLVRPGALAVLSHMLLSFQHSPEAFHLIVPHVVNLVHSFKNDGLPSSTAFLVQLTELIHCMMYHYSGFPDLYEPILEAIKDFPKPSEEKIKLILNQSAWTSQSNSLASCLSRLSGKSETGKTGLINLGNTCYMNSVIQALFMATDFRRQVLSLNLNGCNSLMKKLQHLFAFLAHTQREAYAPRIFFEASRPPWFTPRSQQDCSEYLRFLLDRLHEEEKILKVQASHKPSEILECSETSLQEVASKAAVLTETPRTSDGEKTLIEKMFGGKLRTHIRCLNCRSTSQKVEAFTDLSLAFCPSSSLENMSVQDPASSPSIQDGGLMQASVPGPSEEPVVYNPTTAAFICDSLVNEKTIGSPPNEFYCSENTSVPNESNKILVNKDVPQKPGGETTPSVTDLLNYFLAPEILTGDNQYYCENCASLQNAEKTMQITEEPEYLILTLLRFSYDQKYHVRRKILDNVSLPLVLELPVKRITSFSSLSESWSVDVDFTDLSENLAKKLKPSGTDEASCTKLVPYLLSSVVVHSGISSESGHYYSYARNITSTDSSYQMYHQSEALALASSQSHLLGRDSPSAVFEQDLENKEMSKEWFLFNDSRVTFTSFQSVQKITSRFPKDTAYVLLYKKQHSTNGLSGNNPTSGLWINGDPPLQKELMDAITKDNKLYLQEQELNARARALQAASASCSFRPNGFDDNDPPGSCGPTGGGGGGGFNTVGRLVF
Summary of the method: as §1

[4] = target: T3, USP39 (UniProt Q53GS9)
T3 sequence (whole entry): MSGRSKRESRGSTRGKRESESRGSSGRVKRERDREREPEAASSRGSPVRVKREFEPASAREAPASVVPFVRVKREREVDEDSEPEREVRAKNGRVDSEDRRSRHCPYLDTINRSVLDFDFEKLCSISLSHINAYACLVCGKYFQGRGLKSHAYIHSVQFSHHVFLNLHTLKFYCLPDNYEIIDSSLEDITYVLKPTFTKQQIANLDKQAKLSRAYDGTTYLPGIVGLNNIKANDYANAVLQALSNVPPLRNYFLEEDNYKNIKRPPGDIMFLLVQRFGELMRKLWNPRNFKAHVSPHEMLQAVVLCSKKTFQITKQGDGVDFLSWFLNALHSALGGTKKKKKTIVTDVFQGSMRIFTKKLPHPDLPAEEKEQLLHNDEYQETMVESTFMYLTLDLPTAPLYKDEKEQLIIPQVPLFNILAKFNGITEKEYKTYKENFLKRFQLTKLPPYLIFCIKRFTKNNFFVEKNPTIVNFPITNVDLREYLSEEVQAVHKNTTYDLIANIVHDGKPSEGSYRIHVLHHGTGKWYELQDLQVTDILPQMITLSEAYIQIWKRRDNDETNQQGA
Summary of the method: as §1

[5] = target: T4, USP4 (UniProt Q13107)
T4 sequence (whole entry): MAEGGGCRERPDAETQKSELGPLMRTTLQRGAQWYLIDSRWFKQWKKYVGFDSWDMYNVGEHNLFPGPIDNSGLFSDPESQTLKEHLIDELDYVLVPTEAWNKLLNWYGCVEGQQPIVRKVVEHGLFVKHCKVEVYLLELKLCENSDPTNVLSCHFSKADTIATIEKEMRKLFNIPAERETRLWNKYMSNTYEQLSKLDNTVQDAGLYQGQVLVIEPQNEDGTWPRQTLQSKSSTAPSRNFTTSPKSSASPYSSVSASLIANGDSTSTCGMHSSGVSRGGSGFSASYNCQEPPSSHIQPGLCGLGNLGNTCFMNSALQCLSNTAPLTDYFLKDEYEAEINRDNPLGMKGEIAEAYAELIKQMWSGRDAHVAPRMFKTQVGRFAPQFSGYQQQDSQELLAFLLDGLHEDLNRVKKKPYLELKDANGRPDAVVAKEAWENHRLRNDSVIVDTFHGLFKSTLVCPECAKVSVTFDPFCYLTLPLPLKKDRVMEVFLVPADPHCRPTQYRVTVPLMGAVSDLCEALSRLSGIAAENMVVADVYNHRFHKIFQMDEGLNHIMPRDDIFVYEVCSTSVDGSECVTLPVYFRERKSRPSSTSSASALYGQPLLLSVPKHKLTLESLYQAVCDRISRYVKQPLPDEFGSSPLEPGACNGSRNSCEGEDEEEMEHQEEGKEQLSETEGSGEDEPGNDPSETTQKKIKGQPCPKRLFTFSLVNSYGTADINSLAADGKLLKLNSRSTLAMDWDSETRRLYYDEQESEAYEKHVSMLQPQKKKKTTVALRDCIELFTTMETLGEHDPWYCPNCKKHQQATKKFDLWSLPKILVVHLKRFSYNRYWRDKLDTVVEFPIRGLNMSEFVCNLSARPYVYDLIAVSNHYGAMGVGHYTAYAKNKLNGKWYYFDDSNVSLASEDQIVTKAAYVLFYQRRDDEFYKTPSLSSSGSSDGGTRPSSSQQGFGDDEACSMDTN
Summary of the method: as §1

Measured: log2 ratio of Biotin-Ahx-Ub-VS probe labelling

Sequence of USP34 (Q70CQ2 whole entry, the tested form may be a part): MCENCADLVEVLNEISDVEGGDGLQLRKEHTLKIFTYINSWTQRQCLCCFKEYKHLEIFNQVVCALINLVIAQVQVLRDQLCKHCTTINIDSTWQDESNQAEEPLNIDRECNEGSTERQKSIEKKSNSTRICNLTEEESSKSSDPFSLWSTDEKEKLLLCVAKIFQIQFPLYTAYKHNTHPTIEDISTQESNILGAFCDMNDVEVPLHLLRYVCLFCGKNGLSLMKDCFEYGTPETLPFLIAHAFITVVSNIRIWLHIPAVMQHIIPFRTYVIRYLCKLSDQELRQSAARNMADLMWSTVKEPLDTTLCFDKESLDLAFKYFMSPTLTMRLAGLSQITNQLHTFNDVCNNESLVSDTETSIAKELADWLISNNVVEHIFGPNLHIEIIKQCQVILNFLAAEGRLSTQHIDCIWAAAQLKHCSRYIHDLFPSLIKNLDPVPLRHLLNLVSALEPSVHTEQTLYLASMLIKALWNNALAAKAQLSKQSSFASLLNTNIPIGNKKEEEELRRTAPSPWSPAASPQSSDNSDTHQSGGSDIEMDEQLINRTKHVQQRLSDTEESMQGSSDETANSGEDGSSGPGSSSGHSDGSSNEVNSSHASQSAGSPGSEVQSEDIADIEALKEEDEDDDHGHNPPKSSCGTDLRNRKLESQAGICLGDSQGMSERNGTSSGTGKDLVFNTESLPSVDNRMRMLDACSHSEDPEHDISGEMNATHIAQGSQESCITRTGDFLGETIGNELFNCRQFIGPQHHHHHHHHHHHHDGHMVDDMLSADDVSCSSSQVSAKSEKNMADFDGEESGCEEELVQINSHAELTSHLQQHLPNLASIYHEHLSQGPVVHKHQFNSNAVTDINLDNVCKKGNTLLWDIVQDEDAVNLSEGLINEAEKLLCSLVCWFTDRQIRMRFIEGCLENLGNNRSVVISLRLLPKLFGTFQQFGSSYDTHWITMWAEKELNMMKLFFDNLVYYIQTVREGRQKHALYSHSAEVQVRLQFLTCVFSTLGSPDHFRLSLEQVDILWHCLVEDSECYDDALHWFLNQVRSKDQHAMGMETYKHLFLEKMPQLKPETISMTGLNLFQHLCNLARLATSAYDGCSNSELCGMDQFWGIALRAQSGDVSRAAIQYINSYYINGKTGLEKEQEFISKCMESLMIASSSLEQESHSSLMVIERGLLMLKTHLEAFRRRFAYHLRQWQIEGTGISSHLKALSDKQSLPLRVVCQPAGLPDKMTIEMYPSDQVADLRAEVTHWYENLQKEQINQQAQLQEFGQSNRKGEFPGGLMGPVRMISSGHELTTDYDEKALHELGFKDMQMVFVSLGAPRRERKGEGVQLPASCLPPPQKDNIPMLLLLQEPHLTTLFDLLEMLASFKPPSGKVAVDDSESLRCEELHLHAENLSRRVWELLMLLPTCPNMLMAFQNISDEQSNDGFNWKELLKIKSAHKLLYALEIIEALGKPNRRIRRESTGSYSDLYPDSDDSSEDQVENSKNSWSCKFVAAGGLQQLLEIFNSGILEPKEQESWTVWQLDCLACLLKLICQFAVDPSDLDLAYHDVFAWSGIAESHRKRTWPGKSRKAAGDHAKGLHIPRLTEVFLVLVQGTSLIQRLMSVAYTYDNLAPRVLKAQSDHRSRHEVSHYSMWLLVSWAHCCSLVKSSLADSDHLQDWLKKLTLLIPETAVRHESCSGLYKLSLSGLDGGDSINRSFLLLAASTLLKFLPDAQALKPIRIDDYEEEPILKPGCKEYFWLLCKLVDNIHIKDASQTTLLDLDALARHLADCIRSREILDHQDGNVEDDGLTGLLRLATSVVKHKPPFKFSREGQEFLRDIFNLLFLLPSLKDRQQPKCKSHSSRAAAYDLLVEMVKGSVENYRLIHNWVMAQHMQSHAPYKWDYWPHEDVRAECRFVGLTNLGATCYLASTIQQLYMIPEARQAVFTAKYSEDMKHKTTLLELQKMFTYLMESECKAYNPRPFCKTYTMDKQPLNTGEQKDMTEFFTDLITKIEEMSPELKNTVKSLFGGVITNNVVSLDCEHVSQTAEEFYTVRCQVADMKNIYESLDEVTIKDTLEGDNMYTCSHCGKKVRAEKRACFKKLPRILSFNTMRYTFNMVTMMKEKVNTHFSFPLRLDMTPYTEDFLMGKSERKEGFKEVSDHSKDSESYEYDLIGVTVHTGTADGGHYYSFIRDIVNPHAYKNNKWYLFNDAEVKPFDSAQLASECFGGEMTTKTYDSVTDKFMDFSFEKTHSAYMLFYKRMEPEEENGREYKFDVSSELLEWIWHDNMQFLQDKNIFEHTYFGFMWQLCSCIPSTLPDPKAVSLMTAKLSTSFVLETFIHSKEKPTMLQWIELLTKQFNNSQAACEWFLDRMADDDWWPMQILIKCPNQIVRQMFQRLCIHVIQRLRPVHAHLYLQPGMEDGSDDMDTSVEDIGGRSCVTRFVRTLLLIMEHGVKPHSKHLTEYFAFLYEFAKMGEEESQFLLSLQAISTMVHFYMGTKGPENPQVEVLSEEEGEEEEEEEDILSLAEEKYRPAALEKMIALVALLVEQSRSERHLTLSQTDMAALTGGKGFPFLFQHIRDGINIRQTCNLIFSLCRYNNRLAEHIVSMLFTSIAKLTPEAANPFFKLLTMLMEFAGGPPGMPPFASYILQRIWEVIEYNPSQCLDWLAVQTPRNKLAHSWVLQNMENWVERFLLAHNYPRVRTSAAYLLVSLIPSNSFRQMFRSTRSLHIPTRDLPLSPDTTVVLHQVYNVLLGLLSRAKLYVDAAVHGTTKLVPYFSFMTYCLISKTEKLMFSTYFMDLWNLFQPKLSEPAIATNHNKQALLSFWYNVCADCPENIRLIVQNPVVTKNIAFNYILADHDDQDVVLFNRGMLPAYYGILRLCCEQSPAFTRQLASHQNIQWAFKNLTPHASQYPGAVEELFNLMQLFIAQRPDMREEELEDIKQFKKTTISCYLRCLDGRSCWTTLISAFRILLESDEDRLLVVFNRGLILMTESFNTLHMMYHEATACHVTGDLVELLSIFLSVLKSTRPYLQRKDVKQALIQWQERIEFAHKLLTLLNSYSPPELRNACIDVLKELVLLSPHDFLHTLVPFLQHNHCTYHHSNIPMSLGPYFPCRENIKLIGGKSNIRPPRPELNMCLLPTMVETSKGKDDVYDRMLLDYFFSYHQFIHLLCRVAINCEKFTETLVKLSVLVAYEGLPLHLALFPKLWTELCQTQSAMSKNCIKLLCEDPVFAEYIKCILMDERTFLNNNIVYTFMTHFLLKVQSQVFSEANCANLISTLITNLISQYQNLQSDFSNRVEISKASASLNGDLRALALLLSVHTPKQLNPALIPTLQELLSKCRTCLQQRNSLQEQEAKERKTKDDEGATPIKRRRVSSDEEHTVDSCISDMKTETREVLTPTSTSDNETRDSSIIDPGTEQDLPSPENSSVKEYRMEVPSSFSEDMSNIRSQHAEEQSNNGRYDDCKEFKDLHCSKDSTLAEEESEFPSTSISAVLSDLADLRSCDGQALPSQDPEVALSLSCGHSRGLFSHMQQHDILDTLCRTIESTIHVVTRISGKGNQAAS

O=C(CCl)N1CCCC2CCCCC21 (stereo not given)
inactive: [1] -0.14 | [2] -0.176 | [3] -0.0442 | [4] -0.107 | [5] -0.14
